# Shown are actives, neighbours in structure and some others; about 3.5% of the full set was active somewhere.
# GPR151 activ: activators of human GPR151, primary screen, cell-based, PathHunter beta-arrestin, luminescence; G-protein coupled receptor 151 (Homo sapiens), Q8TDV0; PathHunter beta-arrestin GPR151 cells; activation, % at 11.2 µM; hit rate 1% among 650,000; AID 1508602, 2020; in the data active means activation above about 4.9%;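 further: 0% = median of compound wells and 100% = cells with positive control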
# MITF primary: MITF inhibitors, primary screen, biochemical, AlphaScreen, human | Microphthalmia-associated transcription factor (Homo sapiens), O75030 | AlphaScreen MITF homodimerization, bead proximity signal | inhibition, % at 2.6 µM | hit rate 0.91% among 650,000 | AID 1259374, 2018; in the data active means inhibition above about 50%;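 further: 0% = vehicle wells with protein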
# TEAD-YAP block: TEAD-YAP interaction inhibition, primary screen, TEAD-YAP interaction inhibitor project, luminescence, HEK-TIYL cells. TEAD-Gal4/YAP UAS-luciferase luminescence. inhibition, % at 9.12 µM. hit rate 1.4% among 640,000; in the data active means inhibition above about 32%;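 further: 0% = median of test compound wells and 100% = reference inhibitor wells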
# FBW7 act: FBW7 E3 ligase activators, primary screen, biochemical, AlphaScreen, human; hit rate 0.13% among 650,000; normalized activity (activation), % at 26.1 µM; F-box/WD repeat-containing protein 7 (Homo sapiens), Q969H0; AlphaScreen FBW7–phospho-cyclin E peptide binding, activator screen; in the data active means normalized activity above about 1.9%;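 further: purified mutant Fbw7 with reduced substrate affinity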
# Target sequence (Q969H0 whole entry, looked up): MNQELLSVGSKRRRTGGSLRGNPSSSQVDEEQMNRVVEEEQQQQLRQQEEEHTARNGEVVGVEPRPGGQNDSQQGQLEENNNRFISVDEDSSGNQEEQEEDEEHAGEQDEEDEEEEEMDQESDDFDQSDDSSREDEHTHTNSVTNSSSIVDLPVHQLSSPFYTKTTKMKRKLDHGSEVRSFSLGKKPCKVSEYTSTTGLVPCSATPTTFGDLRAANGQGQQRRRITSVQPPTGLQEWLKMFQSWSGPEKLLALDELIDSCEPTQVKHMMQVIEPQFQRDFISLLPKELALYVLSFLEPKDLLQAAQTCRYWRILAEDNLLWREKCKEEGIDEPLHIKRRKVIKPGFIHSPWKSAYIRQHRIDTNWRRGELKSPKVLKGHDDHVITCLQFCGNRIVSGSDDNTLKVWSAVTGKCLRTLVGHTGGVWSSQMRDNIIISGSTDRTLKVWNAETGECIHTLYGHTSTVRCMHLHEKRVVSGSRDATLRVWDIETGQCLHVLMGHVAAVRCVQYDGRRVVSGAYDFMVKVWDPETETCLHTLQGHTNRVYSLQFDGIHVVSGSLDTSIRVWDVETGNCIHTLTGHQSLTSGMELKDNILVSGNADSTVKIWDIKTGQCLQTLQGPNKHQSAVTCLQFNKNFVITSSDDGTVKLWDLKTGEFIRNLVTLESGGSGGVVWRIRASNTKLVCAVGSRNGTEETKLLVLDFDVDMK
# GPR151 confirm: GPR151 activators, triplicate retest, confirmation, cell-based, PathHunter beta-arrestin, luminescence | shares compounds with GPR151 activ | GPR151 PathHunter beta-arrestin cells, 90 min; % of EA-reagent control over plate median | activation, % at 11.2 µM | 6,700 tested, under 10 active;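 active means mean percent activation across replicates above the confirmation screen cutoff of 4.91%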
# GPR119 counter: GPR119 activators in beta-arrestin cells, counter-screen for GPR151 activator project, cell-based, PathHunter beta-arrestin, luminescence, triplicate; shares compounds with GPR151 activ; 90 min; 0 = compound-well median, 100 = enzyme-acceptor control; activation, % at 11.2 µM; hit rate 0.3% among 6,700;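 active means mean percent activation in the counterscreen above 29.09%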;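 further: counterscreen on off-target GPR119 to flag nonselective hits from the GPR151 activator screen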
# Numbers without * were called inactive; . = not tested or not shown; ! = not active in a repeat.
SMILES,GPR151 activ,MITF primary,TEAD-YAP block,FBW7 act,GPR151 confirm,GPR119 counter
O=C1NC(c2ccccc2)=NC1(NS(=O)(=O)c1ccc(Cl)cc1)C(F)(F)F (centres undefined),6.9*,9,-2,0,0,3
NS(=O)(=O)c1ccc(N/N=C/c2ccccc2Br)c([N+](=O)[O-])c1,2,9,11,0,.,.
O=S(=O)(c1ccc(F)c(Cl)c1)N1CCCC(N2CCOCC2)C1 (centres undefined),12*,-3,7,0,1,5
CCCCNC(=O)CSc1nnc(-c2cccnc2)n1-c1ccccc1OC,0,4,10,0,.,.
CN(C)/C=C/C=C/C(=O)c1ccccc1N(C)C,1,-6,3,0,.,.
O=C(Cn1cc(/C=N/N2C(=O)c3ccccc3C2=O)c2ccccc21)Nc1ccc(F)cc1,5.6*,3,9,0,0,7
O=C(Nc1ccnn1C1CCN(Cc2ccccc2OCCO)CC1)c1cccc(F)c1,5.9*,-10,-6,0,0,-3
CC(=O)N1CCc2ccc(S(=O)(=O)N3CCCc4ccccc43)cc21,6.7*,5,54*,0,0,2
CCN(CC)c1ccc(/C=N/n2cnnc2)c(O)c1,10*,-3,2,0,1,0
CC1CCN(C(=O)c2ccc(F)cc2)CC1,0,-6,-2,0,.,.
C/C(=N/NC(=O)c1ccco1)c1ccc(O)cc1,-3,15,-65,0,.,.
CCCCCCCCCCCCCCCC(=O)C(F)(F)F,5.0*!,2,.,0,-1,-10
COCc1ccc([C@@H]2C[C@H]3CN(c4ccccc4)C(=O)[C@]34CCCN24)o1,5.6*,1,6,0,1,3
CN1CCC(=NNC(=O)c2ccc(CN3c4cccc5cccc(c45)S3(=O)=O)cc2)CC1,6.0*,2,1,0,-1,1
Cc1nnc(-c2cccc(Cn3nnc(-c4ccccc4)n3)c2)o1,0,15,-1,0,.,.
Nc1nc(NC(=O)C(Cl)(Cl)Cl)nn1-c1ccccc1,7.0*,25,-5,-1,0,-14
O=C(CNC(=S)N(Cc1ccc(F)cc1)C1CCCCC1)NCc1ccc(F)cc1,-2,16,14,1,.,.
O=C(NCc1ccccn1)NC1CC(=O)N(c2ccc(Cl)cc2)C1 (centres undefined),0,5,-3,0,.,.
Clc1cccc(CN2CCN(c3nc4nonc4nc3NC3CC3)CC2)c1,11*,-6,6,0,-1,-8
CC(Sc1ncn(-c2ccccc2)n1)C(=O)Nc1ccccc1 (centres undefined),5.9*,0,-6,0,-2,-5
C=CCNC(=O)c1cc(I)ccc1NC(=O)c1cccnc1,5.7*,3,3,0,-1,-9
CCC(C)c1ccccc1NS(=O)(=O)Cc1ccccc1 (centres undefined),5.8*,-2,5,0,0,-8
COC(=O)c1cccc(NC(=O)c2cccc(Br)c2)c1C,15*,-8,-51,0,-1,-17
COC(=O)c1ccc(Cl)c(-n2cccc2)c1,0,-7,-4,0,.,.
COCCCN(C(=S)Nc1cccc(Cl)c1)C(C)c1ccncc1 (centres undefined),5.9*,-5,-5,0,-1,5
SMILES,GPR151 activ,MITF primary,TEAD-YAP block,FBW7 act,GPR151 confirm,GPR119 counter
CC(C)(C)c1ccc(-c2ccc(OCCN3CCOCC3)nc2)cc1,5.8*,-2,58*,-1,-1,4
NS(=O)(=O)c1ccc(CNC(=S)Nc2ccc(Br)cc2Cl)cc1,4,7,-6,0,.,.
CNC(=O)c1ccc(OC)c(S(=O)(=O)N2CCC(C)CC2)c1,5.4*,7,6,1,0,-7
Cc1cccc(CN2C(=O)CCC2CCNCc2ccccc2F)c1 (centres undefined),7.1*,13,6,0,1,8
O=C1CCCC2=C1C(c1ccncc1)Nc1ccc(C(=O)c3ccccc3)cc1N2 (centres undefined),0,-11,25,0,.,.
FC(F)Oc1ccccc1/C=N/n1cnnc1,1,14,-2,0,.,.
O=P(CCCO)(c1ccccc1)c1ccccc1,10*,30,-3,0,1,15
CC(C)NC(=O)c1ccc2c(=O)n(Cc3ccc(Cl)cc3)c(=S)[nH]c2c1,6.1*,8,-5,0,0,2
COc1ccc(C2=NN(C(=O)CSc3nnc(CNC(=O)c4cccc(F)c4)n3C)C(c3ccc(C)cc3)C2)cc1 (centres undefined),0,10,8,0,.,.
O=C(Nc1ccc(-c2ccc([N+](=O)[O-])cc2)cc1)C1CC1,2,-5,-47,0,.,.
CCCCN(CCCC)S(=O)(=O)c1ccc(C(=O)Nc2sc3c(c2C(=O)OCC)CCN(C(C)C)C3)cc1,-1,-10,8,0,.,.
c1ccc(NC2=NCCC2)cc1,7.1*,-1,8,0,0,-6
Cc1nnc(SCC(=O)Nc2ccc(C)c([N+](=O)[O-])c2)s1,7.3*,18,9,0,-1,-6
Cc1cc2c(cc1C)NC(c1ccc(Cl)c(F)c1)C1=C(CC(C)(C)CC1=O)N2 (centres undefined),1,13,4,0,.,.
Cn1c(=O)[nH]c(=O)c2c1nc(NCc1ccccc1)n2Cc1ccc(Cl)cc1,6.7*,0,0,0,1,-3
COc1ccc2nc(N3CCC(C(=O)N4CCCC4)CC3)sc2c1,6.9*,-7,-27,0,0,1
CN(Cc1ccccc1)C(=O)c1ccc2c(=O)n(CCc3ccccc3)c(SCc3cccc([N+](=O)[O-])c3)nc2c1,11*,-5,1,0,-1,-16
CC(=O)c1ccc(NC(=S)N2CCCC(C(N)=O)C2)cc1 (centres undefined),0,9,4,0,.,.
Cc1cc(C(C)(C)C)cc(S(=O)(=O)Nc2ccc3c(c2)C(=O)NC3=O)c1C,6.2*,-13,-11,0,0,-6
COc1ccc(C(=O)N(Cc2cccs2)C2CC(C)(C)NC(C)(C)C2)cc1,7.4*,5,13,1,0,5
C=CCn1nc[n+](C(C)(C)C)n1,0,16,1,0,.,.

# Screens deposited in PubChem by The Scripps Research Institute Molecular Screening Center.
